Screens as filed in PubChem.
JMJD2C inh – blocks human GASC-1 demethylase activity. Q9H3R0. inhibition, % at 2.35 µM. hit rate 0.069% among 330,000. GST-JMJD2C(1-420) H3K9me3 demethylation, DELFIA europium;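 active means more than half of a compound's replicate wells show inhibition beyond 50%, single wells judged on their own value; inconclusive means some, but no more than half, of replicates pass 50% inhibition; inactive means no replicate passes 50% inhibition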;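 further: signal counts dimethyl H3K9 product captured on neutravidin plate; 0% = median of DMSO wells and 100% = 0.3 times that DMSO median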
Target sequence (Q9H3R0 1-420 limits assumed): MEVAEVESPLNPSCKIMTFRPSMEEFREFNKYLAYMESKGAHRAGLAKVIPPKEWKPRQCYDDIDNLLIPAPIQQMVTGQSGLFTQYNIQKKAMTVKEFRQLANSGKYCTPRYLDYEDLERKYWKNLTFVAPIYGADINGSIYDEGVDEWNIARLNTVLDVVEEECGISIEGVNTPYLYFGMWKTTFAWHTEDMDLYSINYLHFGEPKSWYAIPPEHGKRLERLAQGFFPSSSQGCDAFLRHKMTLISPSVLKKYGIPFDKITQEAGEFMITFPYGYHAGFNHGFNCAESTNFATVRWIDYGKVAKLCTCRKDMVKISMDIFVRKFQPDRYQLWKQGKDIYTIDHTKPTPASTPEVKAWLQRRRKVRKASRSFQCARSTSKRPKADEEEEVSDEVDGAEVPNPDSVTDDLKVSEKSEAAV
PfM18AAP inh-1 – blocks P. falciparum M18 aspartyl aminopeptidase. recombinant PfM18AAP, H-Glu-NHMec fluorogenic cleavage. inhibition, % at 7.35 µM. hit rate 1.2% among 290,000. AID 1822;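 active means inhibition above the campaign mean inhibition over all tested compounds plus 3 SD, cut at about 28% in these data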;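 further: 0% = plate median of test compound wells and 100% = 2 mM ZnCl2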
SMARCA2 act – increases SMARCA2 function in MMTV reporter cells; MG213 cells, MMTV-luciferase reporter, dexamethasone, overnight; activation, % at 9.1 µM; hit rate 1% among 370,000; AID 652017; in the data active means activation above about 7.8%;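 further: 0% = vehicle wells and 100% = reference activator wells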
MIN6 prolif-1 – induces beta-cell replication in MIN6 cells. AID 2380. proliferation, % at 10 µM. hit rate 0.29% among 330,000. MIN6 cells proliferation, ATPlite luminescence, 48 h; cells starved in 0.2% serum; 100% = growth in 10% serum;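 active means compounds whose signal lies at least 3.5 SD above the mean of all wells on their plate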;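 further: 0% = DMSO-treated cells in low-serum medium and 100% = 10% serum control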
Granule exo inh – blocks lytic granule exocytosis; inhibition, % at 10 µM; AID 651702; hit rate 0.66% among 360,000; TALL-104 LAMP-1 surface exposure, flow cytometry; cells stimulated with thapsigargin and PMA;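 active means inhibition above about 55%, limit read from the data; inconclusive means no clear call, values can overlap the other calls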
ALR inh – inhibitors of human sulfhydryl oxidase ALR; AID 485317; hit rate 3.8% among 290,000; purified ALR, DTT oxidation, H2O2 HRP-luminol luminescence; inhibition, % (no concentration beside the values);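 active means mean replicate inhibition above about 79%, with every replicate also reaching it, limit read from the data; inconclusive means only one of the two criteria met; inactive means mean below limit and not every replicate reaching it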
PfM18AAP inh-2 – confirmation of Plasmodium falciparum M18 aspartyl aminopeptidase inhibitors. shares compounds with PfM18AAP inh-1. recombinant PfM18AAP, H-Glu-NHMec fluorogenic cleavage. inhibition, % at 7.35 µM. hit rate 28% among 2,400;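 active means mean inhibition over replicate wells above the hit cutoff set for the earlier primary screen, cut at about 29% in these data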;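 further: 0% = median of test compound wells and 100% = 2 mM ZnCl2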
CTSL1 counter – Cathepsin L (human) inhibition, confirmation | shares compounds with PfM18AAP inh-1 | 2,400 tested, under 10 active | purified cathepsin L1, Z-Leu-Arg-MCA fluorescence | inhibition, % at 5.96 µM;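 active means average inhibition across replicates above the hit cutoff set in the earlier primary screen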;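 further: 0% = median of test compound wells and 100% = Z-Phe-Ala-diazomethylketone 1 µM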
Target sequence (P07711 whole entry, looked up): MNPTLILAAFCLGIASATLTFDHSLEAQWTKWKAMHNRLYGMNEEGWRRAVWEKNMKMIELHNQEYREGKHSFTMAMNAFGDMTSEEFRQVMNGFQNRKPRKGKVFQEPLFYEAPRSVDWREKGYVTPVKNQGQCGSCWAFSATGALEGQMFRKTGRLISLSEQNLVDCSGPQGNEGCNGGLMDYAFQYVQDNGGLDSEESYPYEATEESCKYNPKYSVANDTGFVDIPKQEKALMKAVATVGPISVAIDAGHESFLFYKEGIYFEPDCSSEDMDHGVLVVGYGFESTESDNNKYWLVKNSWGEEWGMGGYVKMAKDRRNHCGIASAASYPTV
MIN6 prolif-2 – MIN6 beta-cell replication induction, confirmed; shares compounds with MIN6 prolif-1; MIN6 beta-cell proliferation, ATPlite luminescence, 48 h; cells kept in 0.2% serum; scaled between 0.2% and 10% serum; proliferation increase, % at 50 µM; 920 tested, under 10 active;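 active means proliferation increase above 40% at any of the four tested concentrations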
SMARCA2 act conf – SMARCA2 activation, confirmation screen. shares compounds with SMARCA2 act. MG213 cells, MMTV-luciferase with dexamethasone, luminescence, overnight; MG213 cells expressing E1A, Rb sequestered; DMSO wells 0%, reference activator 100%. activation, % at 9.1 µM. hit rate 30% among 3,500;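 active means activation above its plate's cutoff, the mean activation of tested wells plus 3 SD, cut at about 7.9% in these data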
GAL4-VP16 Luc – counter-screen for SMARCA2 activators: GAL4-VP16 luciferase reporter activation | shares compounds with SMARCA2 act | HEK293 GAL4-VP16 pG5luc reporter, luciferase luminescence; scaled: DMSO wells 0%, SAHA wells 100% | activation, % at 9.1 µM | hit rate 41% among 3,500;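 active means activation above the solvent-only control well mean plus 3 SD, averaged across control plates, cut at about 5.2% in these data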
Numbers without * were called inactive; i = inactive; u = inconclusive; x = no result shown. Most compounds without a hit are left out; they make up all but 5.4% or so of the library.

SMILES	JMJD2C inh	PfM18AAP inh-1	SMARCA2 act	MIN6 prolif-1	Granule exo inh	ALR inh	MIN6 prolif-2	others
O=C1Nc2ccccc2/C1=N\N=C\c1ccc(O)c(O)c1	-4.6	48.3*	9.5*	-5.2	-2.6	98.7*	x	PfM18AAP inh-2=47.3*;CTSL1 counter=11.0;SMARCA2 act conf=2.2;GAL4-VP16 Luc=6.4*
CCCCOc1ccc(CSCCN)cc1Cl	-12.2	-0.1	-7.8	-5.2	-11.7	x	x
CCCCCCNC(=O)C1CSCCS(=O)(=O)N1Cc1ccccc1 (configuration not stated)	x	x	-4.0	x	x	x	x
COc1ccc(C2=Nn3c(nnc3-c3ccccc3C(F)(F)F)SC2)cc1OC1CCOC1 (configuration not stated)	-2.7	x	8.4*	8.8*	-1.3	0.7	-6.5	SMARCA2 act conf=16.1*;GAL4-VP16 Luc=5.9*
NC(=O)c1cccc2c3c([nH]c12)CCCC3	9.9	2.2	x	-2.8	-1.8	-14.0	x
COc1ccc(-c2nn(-c3ccccc3)cc2/C=N/Nc2cccc(C(=O)O)c2)cc1	x	33.0*	9.1*	x	1.2	x	x	PfM18AAP inh-2=-25.2;CTSL1 counter=1.8;SMARCA2 act conf=-3.0;GAL4-VP16 Luc=2.5
COc1ccc(N2CCN(c3nc(C)c(C)c(=O)[nH]3)CC2)cc1	-0.7	-1.7	-0.1	-3.0	-5.8	16.0	x
COCC(C)n1c(SCC(=O)N2CC(=O)Nc3ccccc32)nc2ccccc2c1=O (configuration not stated)	3.5	x	0.5	10.9*	-10.6	-2.4	1.3
COc1ccc([N+](=O)[O-])cc1NCc1cccnc1	-22.6	-5.5	-1.5	11.1*	-3.3	46.8	2.4
O=C1NN(c2ccc(F)c(Cl)c2)C(=O)/C1=C\c1cccc(OC(=O)c2cccs2)c1	-6.0	-23.2	0.6	-3.9	6.9	-8.8	x
CN1CCCC1CCNc1ccc2sc3ccccc3c(=O)c2c1 (configuration not stated)	-3.5	x	10.8*	-8.0	0.4	97.8*	x	SMARCA2 act conf=14.3*;GAL4-VP16 Luc=7.5*
Cc1ccc2nc(CSc3nnc(Nc4ccccc4F)s3)cc(=O)n2c1	-14.3	-2.6	1.5	0.0	-1.6	0.4	x
Cn1c2ccccc2n2c(=O)c(Cl)c(-c3ccccc3)c(C#N)c12	-5.0	-3.7	-2.1	7.9*	0.9	-6.9	-4.5
O=S(=O)(NNc1ccc(Cl)nn1)c1ccc(F)cc1	23.2	69.2*	8.4*	-0.9	-1.9	-2.0	x	PfM18AAP inh-2=64.1*;CTSL1 counter=0.6;SMARCA2 act conf=1.4;GAL4-VP16 Luc=1.1
COC(=O)C1=C(C)N(Cc2cccc(C(F)(F)F)c2)C(=NCc2ccc(C(F)(F)F)cc2)NC1c1ccccc1C(F)(F)F (configuration not stated)	x	x	-3.0	x	x	x	x
CCN1/C(=C2/OC(=S)N(C)C2=O)Sc2ccccc21	x	-8.9	-1.7	x	-1.0	x	x
Cc1ccc(-c2nc3ncccn3c2NC(=O)c2ccc(F)cc2)cc1	x	x	-1.0	x	x	x	x
COc1ccccc1N1CCN(C(=O)CN(C)S(=O)(=O)c2ccc3c(c2)c(=O)n(C)c(=O)n3C)CC1	15.1	-8.2	6.5	6.9*	-0.5	50.0	-1.4
CCCCCCCCN1CCS(=O)(=O)N(Cc2ccc(Cl)cc2)C(C(=O)OC)C1 (configuration not stated)	x	x	0.2	x	x	x	x
CCCCNC(=O)C1(C(=O)C2CC2)CC(c2ccccc2C(F)(F)F)=NO1 (configuration not stated)	x	x	-1.2	x	x	x	x
CC(C)C(=O)Nc1sc2c(c1C#N)CCCCC2	-5.2	38.2*	12.2*	-3.0	-0.8	-9.3	x	PfM18AAP inh-2=-1.1;CTSL1 counter=-0.9;SMARCA2 act conf=1.7;GAL4-VP16 Luc=1.7
CCCC(=O)N(CCN(C(=O)CCC)c1ccccc1)c1ccccc1	3.0	-4.4	-1.4	8.8*	-4.9	-2.0	-2.9
CCc1cccc(CC)c1N(COC)C(=O)Cn1nnc2ccccc21	19.2	-1.8	0.3	9.7*	1.6	-12.3	-3.0
CCCOc1cccc(NC(=O)c2c(-c3ccccc3)noc2C)c1	7.5	1.8	3.9	-2.5	-4.2	2.5	x
Clc1ccc(-c2nnc(CNC3CC3)o2)cc1	-1.6	4.6	1.8	9.5*	-12.3	-15.3	-2.6
SMILES	JMJD2C inh	PfM18AAP inh-1	SMARCA2 act	MIN6 prolif-1	Granule exo inh	ALR inh	MIN6 prolif-2	others
CCN1CCc2c(sc(NC(=S)NC(=O)c3ccco3)c2C(N)=O)C1	1.6	33.3*	9.8*	-1.2	-6.7	-21.1	x	PfM18AAP inh-2=-13.6;CTSL1 counter=0.2;SMARCA2 act conf=0.2;GAL4-VP16 Luc=3.4
CCOC(=O)N(C)[C@H]1C[C@H]2c3[nH]c4cccc(-c5cccc(F)c5)c4c3CCN2C(=O)[C@H]1[C@H](C)O	x	x	-1.5	x	x	x	x
Cn1c(-c2ccc(-c3ccccc3)cc2)c[nH]c1=S	1.1	-1.5	0.4	-0.7	22.2	49.6	x
COc1ccc(NC(=O)n2nc(OC(=O)c3cccs3)cc2N)cc1	-2.1	49.7*	9.1*	1.6	1.2	x	x	PfM18AAP inh-2=4.8;CTSL1 counter=-16.7;SMARCA2 act conf=3.3;GAL4-VP16 Luc=2.2
CCOC(=O)Cc1c(C)nc2c(C#N)c[nH]n2c1=O	-5.4	6.4	-0.3	1.3	0.3	x	x
CC(=O)c1nn(-c2cccc(Br)c2)cc1C(=O)c1ccccc1	-4.3	-6.0	-2.4	0.4	6.6	-7.8	x
O=C(NCCN1C(=O)S/C(=C\c2ccc(Cl)cc2Cl)C1=O)C1=COCCO1	-3.2	x	8.1*	-5.7	-5.8	3.8	x	SMARCA2 act conf=3.9;GAL4-VP16 Luc=0.3
CC1CC(C)CN(CCCNS(=O)(=O)c2cc3c(cc2Br)CCN3C(=O)C2CC2)C1 (configuration not stated)	x	x	-4.3	x	x	x	x
CCC(=O)Nc1ccc2c(c1)C(=O)N(C)[C@@H]1CC[C@@H](CC(=O)OC)O[C@H]1CO2	x	x	-3.9	x	x	x	x
O=C1CSc2ccc(S(=O)(=O)N3CCN(c4ccccc4)CC3)cc2N1	-11.4	-3.6	3.0	-1.6	-0.1	8.4	x
COC(=O)c1ccc(NC(=S)Nc2ccccc2)cc1	2.7	5.0	1.6	1.8	-0.5	1.3	x
CCC(CC)c1nnc(NC(=O)c2ccc3c(c2)OCO3)s1	2.9	36.3*	10.0*	-2.2	-3.2	24.6	x	PfM18AAP inh-2=-27.2;CTSL1 counter=1.2;SMARCA2 act conf=3.1;GAL4-VP16 Luc=6.6*
COc1ccc(C(=O)O/N=C(\N)c2ccccc2)cc1OC	-3.5	-2.1	6.5	-6.3	-13.5	-13.1	x
O=C(COc1ccccc1Cl)Nc1ccc(S(=O)(=O)Nc2ccccn2)cc1	8.7	2.5	-4.3	0.0*	6.7	-3.5	0.7
O=c1c2cn[nH]c2nc(SCc2ccc3c(c2)OCCO3)n1-c1ccccc1	-1.6	4.0	-1.4	-1.1	0.6	5.8	x
